Several values for one entry are separate records, joined by “and”; a condition that tells them apart may be missing. Equal values may be shown once. Results filed as inconclusive are left out. Entries that show only a call come without a potency. Some structures have more than one record in an assay (separate samples or runs), and their calls can disagree. Activity calls are given as the source filed them. Calls follow the shape of the dose curve; as a rule, active = well fitted inhibition curve with a large enough effect in the repeat runs; inconclusive = weak or mixed curves, or effect the other way; inactive = no such curve, though single readings can be large or run the other way.
These compounds were tested against Androgen receptor (Homo sapiens) (UniProt P10275) (assay: qHTS assay to identify small molecule antagonists of the androgen receptor (AR) signaling pathway using the MDA cell line (AID 743042; also: nearly all actives have a fitted effect of over 55% in size)). Conditions: MDA-kb2 AR-luc, MMTV luciferase, R1881 antagonist, 16 h; series mostly up to 70.3 µM; activity change, negative = inhibition: at the top concentration.
From the text: U.S. Tox21 Program National Center for Advancing Translational Sciences [NCATS] NIH Chemical Genomics Center [NCGC] U.S. Environmental Protection Agency [EPA] National Institutes of Environmental Health Sciences [NIEHS] National Toxicology Program [NTP] U.S. Food and Drug Administration [FDA] Tox21 Assay Overview: Androgen receptor (AR), a nuclear hormone receptor, plays a critical role in AR-dependent prostate cancer and other androgen related diseases. Endocrine disrupting chemicals (EDCs) and their interactions with steroid hormone receptors like AR may cause disruption of normal endocrine function as well as interfere with metabolic homeostasis, reproduction, developmental and behavioral functions. To identify the compounds that inhibit AR signaling, MDA-kb2 AR-luc cell line (from ATCC, deposited by Wilson et al.) was used to screen the Tox21 10K compound library. MDA-kb2 AR-luc cell line is human breast carcinoma cell line that was stably transfected with a luciferase reporter gene under control of the MMTV promoter containing response elements for both androgen receptor (AR) and glucocorticoid receptor (GR).
Tox21 Assay Protocol Summary: MDA-kb2 cells were dispensed at 3,000 cells/4 uL/well of culture medium into white wall/solid-bottom 1536-well plates using a Multidrop Combi (ThermoFisher Scientific, Waltham, MA) dispenser. After the assay plates were incubated at a 37C and 0% CO2 for 5 hr, 23 nL of compounds dissolved in DMSO, positive controls or DMSO only was transferred to the assay plate by a Pintool station (Kalypsys, San Diego, CA), followed by addition of 1 uL of agonist (R1881) in culture medium using a Bioraptr Flying Reagent Dispenser (FRD) workstation (Beckman Coulter, Indianapolis, IN, USA). The plates were incubated at a 37C and 0% CO2 for 16 h. After 15.5 h incubation, 1uL of CellTiter-Fluor reagent (Promega, Madison, WI) was added using a Bioraptr FRD to each plate for measuring cytotoxicity. The fluorescence intensity was quantified on a ViewLux plate reader (PerkinElmer, Shelton, CT) following 30 min incubation at 37C and 0% CO2. For measuring luciferase reporter gene activity, 4 uL of ONE-Glo reagent (Promega) was added to each plate using a Bioraptr FRD and luminescence was quantified on a ViewLux (PerkinElmer) plate reader after 30 min incubation at room temperature.
Potency is read from the fitted curve at half-maximal effect.

Androgen receptor (Homo sapiens), sequence (P10275 whole entry, looked up): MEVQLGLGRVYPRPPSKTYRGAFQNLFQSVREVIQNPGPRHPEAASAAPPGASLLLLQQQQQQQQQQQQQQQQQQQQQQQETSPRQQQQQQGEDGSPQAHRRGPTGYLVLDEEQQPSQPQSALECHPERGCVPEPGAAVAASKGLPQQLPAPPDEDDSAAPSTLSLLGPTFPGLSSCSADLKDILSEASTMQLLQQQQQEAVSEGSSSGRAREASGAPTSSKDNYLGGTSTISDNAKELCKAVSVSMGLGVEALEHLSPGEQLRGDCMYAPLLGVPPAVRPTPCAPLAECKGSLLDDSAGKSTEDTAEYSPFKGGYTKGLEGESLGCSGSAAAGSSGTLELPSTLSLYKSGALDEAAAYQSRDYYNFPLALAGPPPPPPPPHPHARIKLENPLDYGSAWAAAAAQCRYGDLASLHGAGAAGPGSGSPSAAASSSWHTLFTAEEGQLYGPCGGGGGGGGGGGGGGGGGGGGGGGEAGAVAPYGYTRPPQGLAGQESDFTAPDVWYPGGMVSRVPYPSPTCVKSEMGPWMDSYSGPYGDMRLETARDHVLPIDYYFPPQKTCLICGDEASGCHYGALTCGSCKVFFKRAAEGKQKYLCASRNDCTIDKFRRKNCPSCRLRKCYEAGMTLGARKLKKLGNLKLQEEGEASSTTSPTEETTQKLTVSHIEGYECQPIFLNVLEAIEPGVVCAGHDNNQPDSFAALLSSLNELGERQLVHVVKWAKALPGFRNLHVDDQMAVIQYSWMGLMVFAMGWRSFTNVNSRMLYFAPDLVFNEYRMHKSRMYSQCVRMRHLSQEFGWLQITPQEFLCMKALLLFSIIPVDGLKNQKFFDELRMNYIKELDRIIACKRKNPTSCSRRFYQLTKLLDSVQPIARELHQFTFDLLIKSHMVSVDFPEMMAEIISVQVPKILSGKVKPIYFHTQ

Structure (SMILES)	Potency	activity change, negative = inhibition
CCC(=O)O[C@H]1CC[C@H]2[C@@H]3CCC4=CC(=O)CC[C@]4(C)[C@H]3CC[C@]12C	inactive	–
CCCCC(CC)COC(=O)c1ccc(C(=O)OCC(CC)CCCC)c(C(=O)OCC(CC)CCCC)c1 (stereo not given)	inactive	–
CCCCNC(=O)n1c(NC(=O)OC)nc2ccccc21	inactive	–
CC(C)Oc1cc(-n2nc(C(C)(C)C)oc2=O)c(Cl)cc1Cl	38.6 µM (active)	–
O=[N+]([O-])c1c(Cl)c(Cl)c(Cl)c(Cl)c1Cl	inactive and 43.3 µM (active)	–
O=[N+]([O-])c1ccc(O)c([N+](=O)[O-])c1	61.1 µM (active)	–
C=C(C)[C@H]1Cc2c(ccc3c2O[C@@H]2COc4cc(OC)c(OC)cc4[C@@H]2C3=O)O1	188 nM (active) and 24.7 nM (active) and 9.7 nM (active)	–
COP(=S)(OC)Oc1cc(Cl)c(Cl)cc1Cl	inactive	–
Nc1ccncc1	inactive	–
O=C(O)CC[N+](=O)[O-]	–	-12.2% (inactive)
CCc1cccc(CC)c1N(COC)C(=O)CCl	61.1 µM (active)	–
COP(=O)(OC)OC	inactive	–
N#Cc1cc(Br)c(O)c(Br)c1	61.1 µM (active)	–
CC(C)(OOC(C)(C)c1ccccc1)c1ccccc1	inactive	–
CCN(CC)C(=O)/C(Cl)=C(\C)OP(=O)(OC)OC	inactive	–
Cc1cc(Cl)ccc1OCCCC(=O)O	inactive	–
c1cc(OCC2CO2)ccc1Cc1ccc(OCC2CO2)cc1 (stereo not given)	inactive	–
Nc1ccc(Cl)cc1N	inactive	–
CCCCCCCCOC(=O)c1ccccc1C(=O)OCCCCCCCC	inactive	–
Nc1c(Cl)cc([N+](=O)[O-])cc1Cl	inactive and 61.1 µM (active)	–
